# Laboratory results published in PubChem BioAssay (NCI).
# Compounds without any hit were thinned out: in the full panel of roughly 79,000, 15% have a hit. Values without a mark were called inactive. Active and inactive are the calls of the source. No stated cut-off is given here; in the data, active means growth inhibition above about 70%; inactive means the rest.
# Test: NCI Yeast Anticancer Drug Screen. Data for the sgs1 mgt1 strain (AID 161);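 further: 0% = growth of cultures given vehicle only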
# Conditions: S. cerevisiae sgs1 mgt1 strain, at 50.0 µM, active compounds read high
# In short: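 Percent growth inhibition was derived by comparing compound-exposed mutant yeast with vehicle-exposed cultures. The strain carries alterations in DNA damage repair.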
row,Compound,growth inhibition
1,O=C(OCC1OC(OC(=O)N(c2ccccc2)c2ccccc2)C(OS(=O)(=O)c2ccc([N+](=O)[O-])cc2)C1OC(=O)c1ccccc1)c1ccccc1 (stereo not given),-5.05%
2,CC(C)C(=O)Nc1ccc(Cl)c(Cl)c1,44.3%
3,Clc1ccc(C(=C(c2ccc(Cl)cc2)c2ccc(Cl)cc2)c2ccc(Cl)cc2)cc1,3.5%
4,COC(=O)Nc1cccc(OC(=O)Nc2cccc(Cl)c2)c1,26.6%
5,COc1cc(C2=N/C(=C\c3cc(Cl)cc(Cl)c3O)C(=O)O2)cc(OC)c1OC,2.85%
6,CSc1ccc(NC(=O)Oc2cc(C)c(Cl)cc2C(C)C)cc1,91.8% (active)
7,c1ccc(C2=NOC(c3ccccc3)N2C23CC4CC(CC(C4)C2)C3)cc1 (stereo not given),-17.5%
8,O=C1c2ccccc2CN(C(=Nc2ccccc2)Nc2ccccc2)c2ccccc21,-0.55%
9,O=c1c2ccccc2nc(-c2ccccc2)n1/N=C/c1cccnc1,30.8%
10,Cc1ccc(C(=O)N/N=C/c2c(O)ccc3ccccc23)cc1,9.95%
11,C[n+]1ccccc1/C=C/c1csc2ccccc12,4.75%
12,CNCCCN1CCCCC1,22.4%
13,CN1CN(c2ccccc2)C2(CCN(c3nc4ccccc4s3)CC2)C1=O,-22.8%
14,CC1(C)CC[C@]2(C(=O)O)CC[C@]3(C)C(=CC[C@@H]4[C@@]5(C)CC[C@H](OC6OC(CO)C(O)C(O)C6OC6OC(CO)C(O)C(O)C6O)C(C)(C)[C@@H]5CC[C@]43C)[C@@H]2C1 (stereo not given in full),87.1% (active)
15,Cc1cc(=O)oc2c(C(=O)/C=C/N(C)C)c(O)ccc12,7.85%
16,CS1(C)=NC(=O)C2=C(N=1)c1ccccc1S2(=O)=O,-19%
17,O=C(Nc1cc(C(F)(F)F)ccc1Cl)N(Cc1ccccc1)c1ccccc1,-1.35%
18,CN(C)c1ncnc2c1ncn2C1OC(CO)C(O)C1O (stereo not given),4%
19,CCCNC(=S)/N=C/c1c(O)c2ccccc2[nH]c1=O,-11.7%
20,C1=C(c2ccccc2)C(OC2Oc3ccccc3C=C2c2ccccc2)Oc2ccccc21 (stereo not given),6.35%

row,Compound,growth inhibition
1,O=C1c2ccccc2C(=O)c2c(Nc3ccc4c5c(cccc35)C(=O)c3ccccc3-4)cccc21,-14.2%
2,N#C/C=C\c1ccc(C#N)cc1,20.3%
3,Cc1cccc2c(C=O)c[nH]c12,-13.4%
4,O=c1[nH]c(=S)[nH]c2[nH]ccc12,-19.6%
5,C1=C(N2CCOCC2)/C(=C2\SC(=Nc3ccccc3)C(=Nc3ccccc3)N2c2ccccc2)CC1,-7.65%
6,CCCCCCCCC(C)C,-0.3%
7,O=S(O)CCCCSSCC(O)CO (stereo not given),15.2%
8,CC(=O)Nc1ccc(S(=O)(=O)n2c(=O)oc3cc(Cl)ccc32)cc1,3.1%
9,Cc1cccc(NCN2C(=O)c3ccccc3C2=O)c1,3.8%
10,CSCCCC(N)=O,-1.5%
11,O=C1CC2(CCCCC2)CC(=O)N1,8.3%
12,COC(=O)C(Cc1nc2ccccc2[nH]c1=O)C(NO)C(=O)Nc1c(Cl)cc([N+](=O)[O-])cc1Cl (stereo not given),36.6%
13,CC(=O)OCCc1cccc(C)c1,-4.8%
14,CCCCCNC(=O)c1csc(-c2csc(CCNC(C)=O)n2)n1,4.7%
15,COc1ccc2nc(N/N=C/C(C)=N/Nc3cc(C)c4cc(OC)ccc4n3)cc(C)c2c1,-2%
16,CC1(C)C=C(O)C=C(O)C1,17.4%
17,O=C(CSSCC(=O)Nc1ccccc1O)Nc1ccccc1O,-11.7%
18,COc1ccc(C2SCC(=O)N2NC(=O)c2ccc(NC(C)=O)cc2)c(OC)c1 (stereo not given),-23.2%
19,CN(C)CC1CCCC(CN(C)C)C1OC(=O)c1ccccc1 (stereo not given),9.25%
20,NC(=O)c1ccccc1NC(=O)C(=O)C(C(=O)c1ccc2ccccc2c1)C1OC(=O)c2ccccc21 (stereo not given),10.6%
